D3 ag: agonists of human D3 dopamine receptor | P35462 | D3R DiscoveRx beta-arrestin cells, luminescence, 90 min | max activation, % | hit rate 0.58% among 410,000 | AID 652048; in the data active = max activation above about 30%; note: 0% is about no effect
Target sequence (P35462 whole entry, looked up): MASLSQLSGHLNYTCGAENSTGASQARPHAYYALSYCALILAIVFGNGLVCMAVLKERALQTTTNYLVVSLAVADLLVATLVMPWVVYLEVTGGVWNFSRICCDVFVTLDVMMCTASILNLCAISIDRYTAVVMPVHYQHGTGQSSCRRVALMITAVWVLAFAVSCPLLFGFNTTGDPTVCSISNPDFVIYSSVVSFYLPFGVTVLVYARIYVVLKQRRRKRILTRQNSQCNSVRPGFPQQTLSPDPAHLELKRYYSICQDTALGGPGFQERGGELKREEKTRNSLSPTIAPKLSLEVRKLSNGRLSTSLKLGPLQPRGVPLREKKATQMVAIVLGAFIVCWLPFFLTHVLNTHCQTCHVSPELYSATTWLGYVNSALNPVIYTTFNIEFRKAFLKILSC
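Agonist-mode cell screen: cells plated at 1500/well and incubated overnight at 37 °C, then exposed to library compounds for 90 min at 37 °C. Detection reagent was added for 30–60 min at room temperature, and luminescence was read.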
D1 PAM: human D1 dopamine receptor positive modulation; P21728; HEK293 TREx D1 cells, calcium flux, dopamine EC20 potentiation; potentiation, % at 10 µM; hit rate 0.036% among 360,000; AID 504651; in the data active = potentiation above about 30%; note: 0% is about no effect
D1 agonist: human D1 receptor agonism | P21728 | HEK293 T-REx D1 cells, calcium flux, agonist mode | activation, % at 2 µM | hit rate 1% among 360,000; in the data active = activation above about 30%; note: 0% is about no effect
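Tetracycline-induced HEK293 TREx D1 cells, force-coupled to calcium signalling, were dye-loaded with a no-wash calcium kit. Compound was pin-added after a 10 s baseline. Fluorescence was read kinetically at 1 cycle/s for 180 s, with calcium rises flagged as agonism.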
DRD3 antagonist: blocks the human D3 dopamine receptor; P35462; D3R cells, DiscoveRx beta-arrestin luminescence, antagonist mode; hits give low values; max response, negative = inhibition, %; hit rate 2.5% among 360,000; in the data active = max response below about -50%; inconclusive = no clear call, values can overlap the other calls; note: % is set by controls: 0 for no effect and ±100 for the full control effect
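Cells expressing the human receptor were seeded at 1500 cells/well, incubated overnight at 37 degrees C in 5% CO2, then exposed to library compounds with dopamine controls for 90 minutes at 37 degrees C before luminescent detection.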
D1 antag: blocks dopamine activation of the human D1 receptor. P21728. HEK293 TREx D1 cells, calcium flux, dopamine EC80; hits give low values. activity change, negative = inhibition, % at 10 µM. hit rate 3.2% among 360,000. AID 504652; in the data active = activity change below about -30%; note: % is set by controls: 0 for no effect and ±100 for the full control effect
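Antagonism measured as reduced calcium response to an EC80 dopamine addition following 180 s compound pre-read; cells were inducible HEK293 Trex D1 plated overnight at 30 C, read kinetically at 1 cycle/sec.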
Numbers without * were called inactive; ? = inconclusive; nt = not tested or not shown. Rows were chosen to be rich in hits. Some 6% of all compounds tested hit in one or more screens of this group.

SMILES | D3 ag | D1 PAM | D1 agonist | DRD3 antagonist | D1 antag
CCCNC(=O)CCSc1nc(-c2ccc3c(c2)OCO3)cc(C(F)(F)F)n1 | 4 | -4 | 3 | nt | -10
O=C(NCc1ccc2c(c1)OCO2)C1CCC(CNS(=O)(=O)c2cccc3nsnc23)CC1 (configuration not stated) | 3 | nt | 1 | -7 | -52*
CCOc1cc(-c2nc(-c3ccc(-c4ccc(OC)cc4)nc3OC)no2)cc(OCC)c1OCC | 10 | -3 | 0 | nt | 9
CCN(CCCNC(=O)c1cc2c(=O)[nH]c3ccc(C)cc3c2s1)Cc1ccccc1 | 4 | -6 | 0 | nt | -6
O=C(Cn1c(NCCO)nc2ccccc21)N1CCN(Cc2ccccc2)CC1 | 7 | -1 | 1 | 4 | -41*
Cc1cc(Cl)cc(Cl)c1OCCOCCN(C)C | -4 | -5 | 4 | -6 | -5
Cc1ccc(C(NC(=O)C2CCN(CCOc3ccc(Cl)cc3)CC2)c2ccccn2)cc1 (configuration not stated) | -12 | nt | nt | -94* | nt
COc1cc(-c2nc3ccccn3c2NCc2ccccc2)ccc1SC1CCCCC1 | 87* | -3 | -1 | 118 | 18
CCCn1c(=O)c2sccc2n2c(CCCC(=O)Nc3ccc(Oc4ccccc4)cc3)nnc12 | 4 | -6 | 4 | nt | -11
CCn1c2c(c(=O)n3ncc(C(=O)Nc4ccc(C(=O)OC)cc4)c13)CN(Cc1ccc(OC)cc1)CC2 | 9 | -1 | 2 | nt | -16
Cc1ccc(C)c(-c2cc(C(=O)Nc3nccs3)c3ccccc3n2)c1 | 32* | -7 | 2 | 5 | -10
Cn1c(=O)c2c(nc(SCCN3CCCCC3)n2Cc2ccc(Cl)cc2)n(C)c1=O | 1 | -7 | 0 | -51* | 6
O=C(Nc1ccc2c(c1)oc1ccccc12)c1cccnc1 | 0 | -12 | 3 | 32 | -55*
O=S(=O)([O-])CCC[n+]1c(/C=C\Nc2ccccc2)oc2ccc(-c3ccccc3)cc21 | nt | -1 | 123* | nt | -3
CCOC(=O)C1=C(COC(=O)C(CC)c2ccccc2)NC(=O)NC1C (configuration not stated) | 2 | -6 | 2 | 5 | -36*
Cc1ccccc1CSc1ncc(CO)n1Cc1ccc(F)cc1 | -12 | -1 | 2 | nt | -1
Cc1ccc(S(=O)(=O)NC(=O)NCCCN2CCOCC2)cc1 | -8 | -10 | 2 | -18 | -56*
COc1cc2c(cc1OC)CN(C(=O)c1cccc(S(=O)(=O)N(C)C)c1)CC2 | 7 | -2 | 1 | 16 | -1
CCc1ccccc1Nc1ncnc2c1cnn2-c1ccc(Cl)cc1 | 0 | 2 | 3 | nt | 6
Fc1ccc(Nc2ccc(-c3ccc(F)cc3)nn2)cc1 | 1 | -8 | 2 | 15 | -45*
CN(C)CCCN(C(=O)c1nc2ccccc2s1)c1nc2ccc(F)cc2s1 | -8 | nt | nt | 3 | nt
CCOc1ccc(-n2nc3c(=S)[nH]nc(C)c3c2C)cc1 | -12 | -8 | 2 | ? | 7
CC(=O)N1CCc2nc3sc(C(=O)c4ccc(F)cc4)c(N)c3c(C(F)(F)F)c2C1 | 1 | 1 | 61* | nt | 7
Cc1ccc(Sc2ccc(/C=N/O)cc2[N+](=O)[O-])cc1 | -13 | -7 | 2 | -69* | -19
CC1CCN(CC(=O)NNC(=O)c2cccc(Br)c2)CC1 | -34 | -1 | 0 | -50* | -3
COc1ccc(-n2c(=O)c3sc4ccccc4c3n(CC(=O)NC3CCCCC3)c2=O)cc1 | 3 | 1 | 2 | nt | -25
N/C(=N\OC(=O)c1cc(Br)ccc1Cl)c1cccnc1 | -2 | -3 | 1 | 3 | -2
COc1ccccc1C(=O)Nc1ccc(N2CCN(Cc3ccccc3)CC2)cc1 | -7 | -8 | -3 | 12 | -15
C=C(C)CN(CC)C(=O)COc1ccc(S(=O)(=O)Nc2ccc(OC)cc2)cc1 | -1 | -7 | 52* | 0 | -28
S=C(NCc1cccnc1)Nc1cc(Cl)cc(Cl)c1 | -6 | -4 | 16 | -16 | -7

Screening data deposited in PubChem by National Center for Advancing Translational Sciences (NCATS).
